An excerpt weighted towards active compounds, which were near 19% of everything screened.
TDP1 cell noCPT: qHTS for Inhibitors of human tyrosyl-DNA phosphodiesterase 1 (TDP1): qHTS in cells in absence of CPT | DT40 Tdp1-/- hTDP1 cells, no CPT, ATP luminescence, 48 h | Potency, µM (doses to about 46.2 µM), for the others: at the top dose activity change, negative = growth inhibition, actives largely listed as inhibitors | 15% of 420,000 active; further: potency means the concentration at half of the fitted maximal effect; nearly all actives have a fitted effect of over 55% in size
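Luminescent ATP content (CellTiter-Glo) served as the growth readout. Knockout chicken DT40 cells expressing human TDP1 were exposed to compounds without camptothecin for a minimum 48 hr at 37 °C.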
IL1B secr inh: qHTS for Inhibitors of Inflammasome Signaling: IL-1-beta AlphaLISA Primary Screen | activity change, % at 57.5 µM | THP-1 LPS/ATP IL-1B secretion, AlphaLISA, 16 h; stronger effect = lower value | AID 743279, 2014 | 4.7% of 360,000 active; in the data active means activity change below about -50%; inconclusive means mostly about -30% to -49%
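THP-1 cells pretreated 1 hr with compounds (up to 57.5 uM final), then stimulated with LPS (250 ng/mL final) plus ATP (1.25 mM final); secreted IL-1B measured by AlphaLISA after 16 hr, decreased signal indicating inhibition.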
HT1080-NT tox: qHTS for induction of synthetic lethality in tumor cells producing 2HG: qHTS for the HT-1080-NT fibrosarcoma cell line. HT-1080-NT fibrosarcoma viability, CellTiter-Glo ATP luminescence, 48 h. AID 686970, 2013. 1.6% of 360,000 active. Potency, µM (titrated, usually from 46.1 µM), inactives show at the top dose activity, negative = less viability, usual class: cytotoxic;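 further: NT is the 2HG producing partner of a matched IDH1 knockdown line; potency means the concentration at half of the fitted maximal effect; 0% = DMSO-treated cells and -100% = media-only wells without cells; nearly all actives have a fitted effect of over 55% in size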
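Toxicity toward the 2HG-producing NT line was scored as %Activity, normalised to DMSO and no-cell wells, from CellTiter-Glo luminescence after 48 hours' treatment.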
HT1080 IDH1KD tx: qHTS for induction of synthetic lethality in tumor cells producing 2HG: qHTS for the HT-1080-IDH1KD cell line | Potency, µM (series often up to 46.1 µM), without a hit: at the top dose activity, negative = toxicity, hits mostly cytotoxic | 2% of 360,000 active | HT-1080 IDH1 knockdown viability, ATP luminescence, 48 h | AID 686971, 2013;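 further: potency means the concentration at half of the fitted maximal effect; 0% = DMSO wells and -100% = cell-free medium wells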
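Knockdown cells (IDH1KD HT-1080) received compounds 2 h after plating at 750 cells/well and were kept 48 h at 37 °C in 5% FBS RPMI. A CellTiter-Glo luminescence read gave % activity for curve fitting.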
TDP1 cell CPT: qHTS for Inhibitors of human tyrosyl-DNA phosphodiesterase 1 (TDP1): qHTS in cells in presence of CPT; chicken DT40 Tdp1-/-;hTDP1 cells + 20 nM CPT, ATP luminescence, 48 h; Potency, µM (highest dose often 46.2 µM), inactives show at the top dose activity change, negative = growth inhibition, most hits filed as inhibitors; 12% of 420,000 active; further: potency means the concentration at half of the fitted maximal effect; nearly all actives have a fitted effect of over 55% in size
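Cell growth measured by CellTiter-Glo luminescence after a minimum 48 h, 37 C compound exposure with 20 nM CPT in Tdp1-knockout DT40 cells stably expressing hTDP1, seeded 400/well; qHTS titration format.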
Active calls of the source: *; i = inactive; ? = inconclusive; . = no result shown; [ ] = dose if it differs, or a comment. Unless noted, the call rests on the fitted dose curve; in most records, active means well fitted curve in the direction sought with a large enough effect; inconclusive means small, poorly fitted or top-dose-only effect, or another doubt; inactive means no such curve, though single readings can be large; an effect the other way counts as inactive or inconclusive. Unless noted, on the % scale 0 is the no-effect control and ±100 the full control effect.

SMILES | TDP1 cell noCPT | IL1B secr inh | HT1080-NT tox | HT1080 IDH1KD tx | TDP1 cell CPT
CS(=O)(=O)N1CCC(C(=O)Nc2cccc(C(F)(F)F)c2)CC1 | -23% | -12 | -1% | 1% | -2%
Cc1ccc(S(=O)(=O)N2[C@@H](Cc3ccccc3)CO[C@H]2CC(=O)c2ccccc2)cc1 | -27% | -6 | -10% | -3% | -23%
Cc1ccc(C)c(NC(=O)NNC(=O)c2cc3ccccc3cc2O)c1 | -19% | i | 3% | 18% | -1%
N=C1/C(=C/c2ccco2)C(=O)N=C2SC(CC(=O)N3CCCC3)=NN12 | 24% | -9 | 5% | -1% | -18%
Cc1ccc(S(=O)(=O)N2CCOCC2)cc1C(=O)OCC(=O)N1CCc2ccccc2C1 | 23µM* | 17 | ? | 3% | ?
O=C(COC(=O)c1cc([N+](=O)[O-])ccc1N1CCOCC1)Nc1ccccc1OC(F)F | -22% | 0 | -1% | -9% | -26%
COc1ccccc1NC(=O)N(Cc1ccco1)Cc1cc2cc(C)cc(C)c2[nH]c1=O | 15µM* | ? | ? | ? | 21µM*
CC(=O)c1ccc(OCc2cc(C(=O)N3CCC[C@H]3CO)no2)cc1 | 0% | 0 | 6% | 5% | -24%
Nc1nn2cc(-c3ccccc3)nc2c2ccccc12 | ? | -100* | ? | ? | ?
CC(OC(=O)c1snc(C(=O)NC2CCCCC2)c1N)C(=O)NC(C)(C)C (stereo unspecified) | 13µM* | 0 | -9% | ? | 14µM*
CC1(C(=O)NCC2CC2)Cc2c(-c3ccc4c(c3)OCO4)ccnc2O1 (stereo unspecified) | 5.2µM* | 46 | ? | ? | 4.6µM*
COCCn1c(C)cc(O)c(C(c2cccc(F)c2)N2CCN(c3ccccc3)CC2)c1=O (stereo unspecified) | 5% | . | . | . | -5%
COc1ccc(NC(=O)C2CCCN(c3cc(C)nc4ncnn34)C2)cc1 (stereo unspecified) | -24% | -13 | -4% | -8% | 0%
CC1=NCCN1CCNC(=O)Nc1ccc(F)cc1 | 2% | 21 | 5% | 19% | -3%
CCn1c2ccccc2c2cc(Nc3cc(C)nc4ncnn34)ccc21 | 0.58µM* | 115 | 0.58µM* | 1µM* | 0.92µM*
Cc1cc(NC(=O)Nc2nc3c(s2)CCCCCC3)ccc1Br | 18µM* | . | . | . | 21µM*
COc1cc(OC)c(C2=NOC(C(=O)O)C2)cc1Cl (stereo unspecified) | -2% | -7 | -8% | 6% | 0%
CCN(CC)S(=O)(=O)c1ccc2oc(C(=O)NCC3COc4ccccc4O3)c(C)c2c1 (stereo unspecified) | 23µM* | -9 | -30% | ? | ?
CCCCCCN1C[C@@H](O)[C@H](n2cc(-c3ccc(F)cc3)nn2)C[C@@H]1c1ccccc1 | ? | -16 | -4% | 1% | -29%
CC(C)NC(=O)c1ccc(C2SCC(=O)N2Cc2ccccc2)cc1 (stereo unspecified) | -14% | -3 | 0% | 7% | -10%
COc1ccc2c(c1)c1c(c(=O)n(-c3ccc(C)cc3)c(=O)n1CC(=O)N1CCCC1)n2C | 21µM* | . | . | . | 16µM*
COc1ccc(NC(=S)N2CCN(c3ccc([N+](=O)[O-])cc3)CC2)cc1OC | 12µM* | -3 | -22% | -14% | 10µM*
COC(=O)c1ccc(C2C=C(c3ccc(Cl)cc3)Nc3nc4ccccc4n32)cc1 (stereo unspecified) | 8.2µM* | . | . | . | 9.2µM*
CCOc1cccc(/C=N/Nc2ccc(S(=O)(=O)N(CC)CC)cn2)c1O | 0.58µM* | 52 | ? | 2.6µM* | 0.16µM*
COc1ccc(N(CC(=O)NCCSCc2ccco2)S(=O)(=O)c2ccccc2)cc1Cl | 21µM* | -3 | -2% | 1% | 15µM*
SMILES | TDP1 cell noCPT | IL1B secr inh | HT1080-NT tox | HT1080 IDH1KD tx | TDP1 cell CPT
C#CCn1cc2c(c1-c1ccccc1)c(=O)n(C)c(=O)n2C | 21µM* | 17 | 8% | 1% | 16µM*
O=C(Nc1ccc(Cl)cc1)OCCN1CCOCC1 | -29% | 21 | 10% | 6% | -4%
Cc1c(C(=O)NCc2ccc3c(c2)OCCO3)sc(=O)n1Cc1ccc(S(=O)(=O)N(C)C)cc1 | 15µM* | -14 | -1% | ? | 18µM*
Nc1ccc(S(=O)(=O)N2CCOCCOCCOCCOCCOCC2)cc1 | 3% | 1 | 11% | 24% | -1%
CCN(CC)c1ccc(C(=O)NNC(=O)CN2C(=O)NC3(CCCCC3)C2=O)cc1 | 0% | 8 | 2% | 0% | -1%
CCOc1ccc(-c2csc(-c3nc(-c4ccc(Br)s4)cs3)n2)cc1 | 0% | . | . | . | 13%
Cc1ncc(CSCC(=O)Nc2cc(C(F)(F)F)ccc2Cl)c(CO)c1O | ? | 20 | -4% | 10% | 9%
Cc1ccc(NC(=O)CNCC2CCCCC2)cc1S(=O)(=O)N(C)C | ? | -23 | 9% | -2% | 16µM*
CCNc1ncc2nc(-c3ccccc3)c(=O)n(-c3ccc(OC)cc3)c2n1 | 0.52µM* | . | . | . | 7.3µM*
COc1cc(O)c(C=NN2C(=O)CSC2=S)c(OC)c1 | 23µM* | 34 | 2% | 2% | 21µM*
Cc1c(C(=O)NCC2CCCO2)oc2ccc(S(=O)(=O)N3CC(C)CC(C)C3)cc12 (stereo unspecified) | ? | 30 | 0% | -3% | ?
C/C(=C/Cc1c(O)cc2oc(C)cc(=O)c2c1O)COC1OC(CO)C(O)C(O)C1O (stereo unspecified) | 2% | 27 | 0% | 2% | 1%
COc1ccc(/C(C)=N/NC(=O)C2C3CCCCC32)c(OC)c1 (stereo unspecified) | -19% | 4 | ? | 25% | -12%
Cc1cc(/C=C\c2nc(O)c([N+](=O)[O-])c(=O)[nH]2)c(C)n1-c1ccccc1 | -1% | 2 | 15% | 6% | 5%
COc1cccc(NC(=O)CCc2c(C)nn(-c3ccc(N4CCOCC4)nn3)c2C)c1 | -6% | 0 | 2% | 2% | 7%
COc1cccc(OCc2cc(C(=O)N3CCN(C(C)=O)CC3)no2)c1 | 2% | -2 | 5% | 5% | -7%
OB(O)c1csc2ccccc12 | 11µM* | . | . | . | -4%

Source: PubChem
